# From PubChem BioAssay (NCATS)
# “And” between values parts separate entries of the source, which are not always exact repeats. Identical values can stand only once. Results filed as inconclusive are left out. Entries that show only a call come without a potency. The source made the active and inactive calls. Unless noted, calls follow the shape of the dose curve; as a rule, active = well fitted curve in the direction sought with a large enough effect; inconclusive = small, poorly fitted or top-dose-only effect, or another doubt; inactive = no such curve, though single readings can be large; an effect the other way counts as inactive or inconclusive.
# Key:
# [1] = Cell Viability - LYMP1-002 - Assay at 40 hr (AID 994); also: nearly all actives have a fitted effect of over 60% in size; also: potency is read from the fitted curve at half-maximal effect
# Method in brief: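 LYMP1-002 human lymphoblastoid cells (2500/well, complete medium) were treated with compounds for 40 hr at 37 C. Intracellular ATP was measured by CellTiter-Glo luminescence, and AC50 values came from Hill-equation fits of concentration-response data; tetraoctylammonium bromide was the positive control.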
# [2] = qHTS Assay for Lipid Storage Modulators (AID 1519; calls by dose curve); details: Drosophila S3 cells, BODIPY lipid droplet/cell ratio, laser cytometry, cells loaded with oleic acid
# Method in brief: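 Cells seeded at 5,000 per well were treated with compounds over a concentration series and loaded with oleic acid (400 uM, as added). Lipid droplet fluorescence (488 nm excitation, 500-530 nm channel) was read by laser-scanning cytometry and normalized to 20 uM Triacsin C.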
# [3] = target: DNA repair nuclease/redox regulator APEX1 (Homo sapiens) (UniProt P27695); experiment: qHTS Validation Assay for Inhibitors of the Human Apurinic/apyrimidinic Endonuclease 1 (APE1) (AID 1705; also: potency is read from the fitted curve at half-maximal effect;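 as to activity change, negative = inhibition: TAMRA fluorescence gain over two minutes as APE1 cuts a quenched THF abasic duplex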)
# Chain of DNA repair nuclease/redox regulator APEX1 (Homo sapiens) (P27695 whole entry, looked up): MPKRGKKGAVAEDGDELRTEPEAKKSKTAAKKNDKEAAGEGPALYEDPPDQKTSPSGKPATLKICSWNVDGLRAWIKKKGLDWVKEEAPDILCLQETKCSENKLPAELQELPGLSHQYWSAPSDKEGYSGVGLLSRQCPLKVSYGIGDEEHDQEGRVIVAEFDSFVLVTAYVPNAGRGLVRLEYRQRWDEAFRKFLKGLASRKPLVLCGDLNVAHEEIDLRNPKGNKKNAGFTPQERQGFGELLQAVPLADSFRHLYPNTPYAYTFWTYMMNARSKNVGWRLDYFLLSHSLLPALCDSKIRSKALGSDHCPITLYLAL
# Method in brief: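 Activity read as rising fluorescence (598 nm emission, 525 nm excitation) from incision of a TAMRA/BHQ-2 duplex carrying a THF abasic site (50 nM). Compound and enzyme sat 15 min at RT before substrate start; signal change between first and third 60-s reads.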
# [4] = Counterscreen for APE1 Inhibitors: Fluorescent Dye Displacement Validation Assay (AID 1707); also: potency is read from the fitted curve at half-maximal effect
# Method in brief: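 ThO 250 nM + dsDNA 50 nM (THF abasic site, 5'-TAMRA), Tris-HCl pH7.5/50mM NaCl/2 mM MgCl2/0.01% Tween-20; compounds pin-transferred; ex 480/em 540 nm endpoint. Neutral = no compound; no-DNA ThO wells = negative control.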
# [5] = target: Alpha-galactosidase A (Homo sapiens) (UniProt P06280); experiment: Counterscreen for Glucocerebrosidase Inhibitors: qHTS Assay for Human alpha-Galactosidase at pH 4.5 (AID 992)
# Chain of Alpha-galactosidase A (Homo sapiens) (P06280 whole entry, looked up): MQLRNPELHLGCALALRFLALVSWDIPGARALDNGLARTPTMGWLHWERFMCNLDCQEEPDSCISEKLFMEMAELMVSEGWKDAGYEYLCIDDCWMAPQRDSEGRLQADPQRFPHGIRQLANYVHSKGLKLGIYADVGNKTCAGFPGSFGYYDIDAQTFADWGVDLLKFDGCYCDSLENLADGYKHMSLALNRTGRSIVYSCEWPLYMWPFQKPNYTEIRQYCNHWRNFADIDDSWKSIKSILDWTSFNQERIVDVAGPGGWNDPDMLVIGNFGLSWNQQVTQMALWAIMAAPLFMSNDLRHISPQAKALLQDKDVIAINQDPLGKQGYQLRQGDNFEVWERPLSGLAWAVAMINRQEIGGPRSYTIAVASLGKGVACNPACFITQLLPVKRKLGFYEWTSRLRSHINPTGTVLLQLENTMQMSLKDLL
# Method in brief: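 Read-out is 4-methylumbelliferone fluorescence (365 nm excitation, 440 nm emission) after a pH 10 NaOH/glycine stop. Reactions held 2 nM enzyme and 80 uM substrate at pH 4.5 for 20 min at room temperature.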
# [6] = qHTS for differential inhibitors of proliferation of Plasmodium falciparum line 7G8 (AID 1815);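 also: parasite growth measured after three days of incubation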; also: potency is read from the fitted curve at half-maximal effect
# [7] = qHTS for differential inhibitors of proliferation of Plasmodium falciparum line GB4 (AID 1816); details: Potency: Plasmodium falciparum GB4 proliferation inhibition;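 also: parasite growth measured after 72 h incubation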; also: potency is read from the fitted curve at half-maximal effect
# [8] = qHTS for differential inhibitors of proliferation of Plasmodium falciparum line 3D7 (AID 1876); also: potency is read from the fitted curve at half-maximal effect
# [9] = qHTS for differential inhibitors of proliferation of Plasmodium falciparum line D10 (AID 1877);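 also: parasites grown with compound for 72 h before DNA staining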; also: potency is read from the fitted curve at half-maximal effect
# [10] = qHTS for differential inhibitors of proliferation of Plasmodium falciparum line Dd2 (AID 1882); details: Potency: Plasmodium falciparum Dd2 proliferation inhibition; also: nearly all actives have a fitted effect of over 65% in size; also: potency is read from the fitted curve at half-maximal effect
# Method in brief: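 Dd2-infected erythrocytes (0.3% parasitemia, 2.5% hematocrit final) incubated with compound 72 h at 37 C, 5% CO2; lysed with saponin/Triton buffer containing SYBR Green I, incubated overnight in the dark, then read by fluorescence (485/535 nm). Normalized to 0.29 uM artemisinin and DMSO.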
# [11] = qHTS for differential inhibitors of proliferation of Plasmodium falciparum line W2 (AID 1883); details: Potency: Plasmodium falciparum W2 proliferation inhibition;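 also: parasites grown with compound for 72 h before lysis and staining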; also: potency is read from the fitted curve at half-maximal effect
# [12] = qHTS for differential inhibitors of proliferation of Plasmodium falciparum line HB3 (AID 1886); details: Potency: Plasmodium falciparum HB3 proliferation inhibition;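 also: parasites grown with compound for 72 h before SYBR Green readout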; also: potency is read from the fitted curve at half-maximal effect
# [13] = target: alpha-glucosidase (Oryza sativa, rice) (UniProt Q653V4); experiment: Counterscreen for Glucocerebrosidase Inhibitors: qHTS Assay for Rice alpha-Glucosidase at pH 5.0 (AID 997)
# Method in brief: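 Rice alpha-glucosidase (4 nM final) with 400 uM 4-methylumbelliferyl-alpha-D-glucopyranoside in citrate buffer pH 5.0, 20 min at room temperature, stopped at pH 10; fluorescence 365/440 nm, compounds 0.7 nM–77 uM, AC50 from Hill fits.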
# [14] = qHTS Assay for Modulators of Human Peripheral Myelin Protein 22 (PMP22) Expression/Activity (AID 1967; active = well fitted curve in the direction sought with a large enough effect in the signal ratio; the % refers to the signal ratio)
# Method in brief: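 Readout is the corrected green/red luminescence ratio after 24 h compound exposure, normalised to untreated cells (0%). Engineered MSC80 mouse Schwann cells express green luciferase from the mouse Pmp22 promoter and red luciferase from EF-alpha as internal control.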
# [15] = target: Endonuclease 4 (Escherichia coli (strain K12)) (UniProt P0A6C1); experiment: Counterscreen for APE1 Inhibitors: qHTS Validation Assay for Inhibitors of Endonuclease IV (AID 1708)
# Method in brief: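 Concentration-response counterscreen run identically to the APE1 assay: 15 min room-temperature preincubation of 2 nM enzyme with compound, reaction started with 50 nM quenched abasic DNA, progress taken from kinetic fluorescence.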
# [16] = Cell Viability - LYMP2-020 (AID 986); also: nearly all actives have a fitted effect of over 55% in size
# Method in brief: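 Human lymphoblastoid LYMP2-020 cells (2500/well) preincubated 5 h at 37 C, then treated 24 h at 37 C. Viability measured as intracellular ATP by CellTiter-Glo luminescence after 30 min at room temperature; AC50 from Hill fits.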
# [17] = Cell Viability - LYMP2-022 (AID 987); also: nearly all actives have a fitted effect of over 55% in size
# Method in brief: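 LYMP2-022 lymphoblastoid cells (2500/well, complete medium) were treated with compounds for 24 hours at 37 C; intracellular ATP was then read by CellTiter-Glo luminescence after 30 min at room temperature. AC50 values were derived from Hill-equation fits.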
# [18] = Cell Viability - LYMP2-024 (AID 988); also: nearly all actives have a fitted effect of over 60% in size
# Method in brief: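 Human lymphoblastoid LYMP2-024 cells (2500/well) rested 5 hr, then treated with compound for 24 hr at 37 C in complete medium. Viability was measured as intracellular ATP by CellTiter-Glo luminescence. AC50 values came from Hill-equation fits.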
# [19] = Cell Viability - LYMP2-026 (AID 989); also: nearly all actives have a fitted effect of over 50% in size
# Method in brief: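 Human lymphoblastoid LYMP2-026 cells, 2500/well, exposed to compound 24 h at 37 C in complete medium. Viability as intracellular ATP by CellTiter-Glo luminescence; AC50 from Hill fits of qHTS concentration-response.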
# [20] = measured here: cell count channel max response
# [21] = measured here: lipid channel max response
smiles,measurement,setting,value
CC(COc1ccccc1)N(CCCl)Cc1ccccc1 (configuration not stated),Potency,[1],inactive
same,"activity change, negative = inhibition",[2]; at 57.5 µM (top of the series),6.18% (inactive)
same,max response,[2]; [20],11.9%
same,max response,[2]; [21],23.2%
same,Potency,[3],inactive
same,Potency,[4],inactive
COc1ccc(CCN(C)CCCC(C#N)(c2ccc(OC)c(OC)c2)C(C)C)cc1OC (configuration not stated),Potency,[3],inactive
same,Potency,[4],inactive
CC[N+](CC)(CC)CCOc1cccc(OCC[N+](CC)(CC)CC)c1OCC[N+](CC)(CC)CC,outcome,[5],inactive
same,Potency,[3],inactive
same,Potency,[4],inactive
same,Potency,[6],inactive
same,Potency,[7],inactive
same,Potency,[8],inactive
same,Potency,[9],inactive
same,Potency,[10],inactive
same,Potency,[11],inactive
same,Potency,[12],inactive
O=C(Nc1ccc([N+](=O)[O-])cc1Cl)c1cc(Cl)ccc1O,outcome,[5],inactive
same,outcome,[13],inactive
same,Potency,[3],inactive
same,Potency,[4],3980 nM (active)
same,Potency,[6],1000 nM (active)
same,Potency,[7],708 nM (active)
same,Potency,[8],794 nM (active)
same,Potency,[9],1000 nM (active)
same,Potency,[10],1410 nM (active)
same,Potency,[11],794 nM (active)
same,Potency,[12],794 nM (active)
COc1cc2c(c(OC)c1OC)-c1ccc(OC)c(=O)cc1[C@@H](NC(C)=O)CC2,outcome,[5],inactive
same,Potency,[1],31.6 nM (active)
same,outcome,[13],inactive
same,Potency,[3],inactive
same,Potency,[4],inactive
same,Potency,[14],inactive
COc1cc2nc(N3CCN(C(=O)c4ccco4)CC3)nc(N)c2cc1OC,Potency,[3],inactive
same,Potency,[6],7940 nM (active)
same,Potency,[7],12600 nM (active)
same,Potency,[8],8910 nM (active)
same,Potency,[9],10000 nM (active)
same,Potency,[10],7940 nM (active)
same,Potency,[11],5010 nM (active)
same,Potency,[12],10000 nM (active)
CN(Cc1cnc2nc(N)nc(N)c2n1)c1ccc(C(=O)N[C@@H](CCC(=O)O)C(=O)O)cc1,outcome,[5],inactive
same,"activity change, negative = inhibition",[2]; at 57.5 µM (top of the series),0.2% (inactive)
same,max response,[2]; [20],-11.7%
same,max response,[2]; [21],-9.12%
same,Potency,[3],20000 nM (active)
same,Potency,[15],inactive
same,Potency,[6],126 nM (active)
same,Potency,[7],39.8 nM (active)
same,Potency,[8],70.8 nM (active)
same,Potency,[9],39.8 nM (active)
same,Potency,[10],79.4 nM (active)
same,Potency,[11],39.8 nM (active)
same,Potency,[12],70.8 nM (active)
COc1ccc2[nH]cc(CCNC(C)=O)c2c1,outcome,[16],inactive
same,outcome,[17],inactive
same,outcome,[18],inactive
same,outcome,[19],inactive
same,outcome,[5],inactive
same,Potency,[1],inactive
same,outcome,[13],inactive
same,"activity change, negative = inhibition",[2]; at 25.7 µM (top of the series),1.02% (inactive)
same,"activity change, negative = inhibition",[2]; at 57.5 µM (top of the series),11.3% (inactive) and -5.62% (inactive) and 7.48% (inactive)
same,Potency,[3],inactive
same,Potency,[4],inactive
same,Potency,[15],inactive
same,Potency,[6],inactive
same,Potency,[7],inactive
same,Potency,[8],inactive
same,Potency,[9],inactive
same,Potency,[10],inactive
same,Potency,[11],inactive
same,Potency,[12],inactive
O=C(C1CCCCC1)N1CC(=O)N2CCc3ccccc3C2C1 (configuration not stated),outcome,[5],inactive
same,outcome,[13],inactive
same,"activity change, negative = inhibition",[2]; at 57.5 µM (top of the series),2.76% (inactive)
same,max response,[2]; [20],-17.9%
same,max response,[2]; [21],-16.6%
same,Potency,[3],inactive
same,Potency,[4],inactive
same,Potency,[15],inactive
same,Potency,[11],12600 nM (active)
CC12CC3CC(C)(C1)CC(N)(C3)C2,"activity change, negative = inhibition",[2]; at 57.5 µM (top of the series),7.67% (inactive) and 1.43% (inactive)
same,max response,[2]; [20],15.3% and 15.6%
same,max response,[2]; [21],26.5% and 20.5%
same,Potency,[3],inactive
same,Potency,[15],inactive
same,Potency,[6],11200 nM (active)
same,Potency,[7],891 nM (active)
same,Potency,[9],inactive
same,Potency,[10],5620 nM (active)
same,Potency,[11],2240 nM (active)
Cc1cn([C@H]2C=C[C@@H](CO)O2)c(=O)[nH]c1=O,outcome,[16],inactive
same,outcome,[17],inactive
same,outcome,[18],inactive
same,outcome,[19],inactive
same,outcome,[5],inactive
same,Potency,[1],inactive
same,"activity change, negative = inhibition",[2]; at 57.5 µM (top of the series),1.52% (inactive)
same,max response,[2]; [20],-10.8%
same,max response,[2]; [21],-8.91%
same,Potency,[3],inactive
same,Potency,[4],inactive
same,Potency,[6],inactive
same,Potency,[7],inactive
same,Potency,[8],inactive
same,Potency,[9],inactive
same,Potency,[10],inactive
same,Potency,[11],inactive
same,Potency,[12],inactive
